The text below walks through data of ChEMBL document CHEMBL1857833, “Screening and optimization of specific chemical series against human African Trypanosomiasis (HAT)”.

SMILES strings stand for the structures. The whole screen tested about 4,400 compounds, of which about 390 (8.9%) showed an effect of 50% or more. Only a selection was taken, and strong results are over-represented in it overall.

This experiment has as its system Trypanosoma brucei. The experiment can be described thus: DNDI: Inhibition of Human African Trypanosomiasis, SBRI 427, in vitro at 2 ug.mL-1. It counts as functional.
As a reminder, the % inhibition is the drop in the measured response relative to a control, in per cent. On to `COc1ccc(OC)c(CCNCc2coc(-c3ccc(C(C)(C)C)cc3)n2)c1`, for which the “% inhibition” value is 74%.

In the case of `Cc1ccc(/C(=N/O)N2CC2C)c(Oc2cccc(C(C)C)c2)n1` (stereo not given), the “% inhibition” value is -6%.

With `COc1ccc(OC)c(CCNCc2coc(-c3ccc(C)cc3)n2)c1`, the “% inhibition” value worked out at 7%.

`Cc1cc(C)cc(Oc2ccc(/C(=N/O)N3CC3C)cn2)c1` (stereo not given): the “% inhibition” value stood at 3%.

For the compound `Cc1ccc(/C(=N/O)N2CC2C)c(Oc2cccc3ccccc23)n1` (stereo not given), the “% inhibition” value is recorded as 12%.

`CC1CN1/C(=N\O)c1ccc(Oc2ccc3oc4ccccc4c3c2)nc1` (stereo not given): the “% inhibition” value amounted to 68%.

As for `CC1CN1/C(=N\O)c1ccc(Oc2ccc3ccccc3c2)nc1` (stereo not given), the “% inhibition” value came to 8%.

In the case of `COc1ccc(-c2nc(CNCCc3cc(OC)ccc3OC)co2)cc1`, the “% inhibition” value is given as 7%.

With `COc1ccc(Oc2nc(C)ccc2/C(=N/O)N2CC2C)cc1` (stereo not given), the “% inhibition” value was 14%.

Consider `COc1ccc(OC)c(CCNCc2coc(-c3ccccc3C)n2)c1`, for which the “% inhibition” value is 11%.
